# Assay results from PubChem BioAssay (NCI).
# Several values for one entry are separate records, joined by “and”; a condition that tells them apart may be missing. Equal entries are not always repeated. The panel holds about 83,000 compounds, 20% with a hit somewhere; the sample as a whole holds those more often.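 Percent growth is the endpoint: 0 to 100 indicates growth inhibition (40 means 60% inhibition), 0 means no net growth, and negative values indicate cell death.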 Activity calls are given as the source filed them. Rule for the calls: active = growth percent below 10; inactive = the rest.
# System: HL-60(TB) leukemia
# Assay: NCI-60 one-dose screen, 48 h (100 = growth as untreated, 0 = no growth, -100 = all killed)
# Conditions: 10 µM unless noted
row,SMILES,growth
1,Nc1ccn(-c2ccc(Br)cc2)c(=O)n1,125% (inactive)
2,CO[C@]12C=C/C(=C(/C(=O)OCc3cccnc3)C(=O)CCCCCCCC[C@@]3(OC)C=C/C(=C(/C(=O)OCc4cccnc4)C(=O)CCCCCCCC1)O3)O2,-20.2% (active)
3,O=C(C[C@]1(O)C(=O)Nc2ccccc21)c1cccc(C(F)(F)F)c1,102% (inactive)
4,Nc1c(N)c2ccccc2c2ccccc12,104% (inactive)
5,CCc1c(CC(=O)O)c2cc(C)ccc2n1Cc1ccc(Cl)cc1,89.3% (inactive) and 161% (inactive)
6,Cn1cc(-c2cc3ncnc(Nc4ccc(CC(=O)Nc5cc(C(C)(C)C)on5)cc4)c3s2)cn1,57.5% (inactive)
7,C=C1CC[C@@H]2[C@](C)(COC(C)=O)[C@H](OC(C)=O)CC[C@@]2(C)[C@@H]1CC(Nc1ccc(S(=O)(=O)Nc2cc(C)on2)cc1)C1=CCOC1=O (stereo not given in full),-2.05% (active)
8,C=C(C)[C@@H]1CC[C@]2(C(N)=O)CC[C@]3(C)[C@H](CC[C@@H]4[C@@]5(C)C/C(=C/c6cccnc6)C(=O)C(C)(C)[C@@H]5CC[C@]43C)[C@@H]12,3.16% [100 µM] (active)
9,CSc1nc(NCCO)c(C#N)c(-c2cccc(N)c2)n1,96.1% (inactive)
10,CC(C)(C)c1ccc(S(=O)(=O)Oc2ccc3c4c(c(=O)oc3c2)CCCCC4)cc1,52% (inactive)
11,COc1cc(-c2nc3cc(Cl)c(Cl)cc3[nH]2)ccc1OCC(=O)NN,82% (inactive)
12,O=C(Nc1ccc(-c2nc(N3CCOCC3)c3cccn3n2)cc1)Nc1cccnc1,12% (inactive)
13,O=C(CNS(=O)(=O)Cc1ccccc1)NNc1ccccc1,18% (inactive)
14,CCN(CC)c1ccc2[nH]c3c(C(N)=O)cc(=O)c(=O)c=3oc2c1,-25.1% (active)
15,CC(=O)O[C@@H]1CCN2C(=O)N(C)c3ccccc3[C@@H]2C1,101% (inactive)
16,C[n+]1c(/C=C/c2c[nH]c3ccccc23)ccc2ccccc21,73.9% (inactive)
17,C/C=C\COc1cc(C)c(Cl)cc1Cl,105% (inactive)
18,COc1ccc(NC(=O)CSc2nc3ccc(Cl)cc3c(=O)n2-c2ccccc2C(F)(F)F)c(OC)c1OC,105% (inactive)
19,Cc1cc(NC(=O)CSCC(=O)O)no1,88.9% (inactive)
20,C#Cc1ccccc1NC(=O)c1sc2nc3c(cc2c1N)CCCCC3,99.7% (inactive)

row,SMILES,growth
1,O=C1Nc2c(ccc(Cl)c2Cl)/C1=C/c1ccc(F)cc1,71.4% (inactive)
2,CN(C)C1CCN(C(=O)c2ccc(NC(=O)Nc3ccc(-c4nc(N5CCOCC5)nc(N5CCOCC5)n4)cc3)cc2)CC1,1.8% [2.5 µM] (active)
3,COc1ccc(-c2c(-c3nc4ccc(N5CCOCC5)cc4[nH]3)[nH]c(C)c2C(C)=O)cc1,4.22% (active)
4,Nc1c(C(=O)Nc2ccccn2)sc2nc3c(cc12)CCCCCC3,-22.2% (active)
5,CS(=O)(=O)OCC1NC(=O)C(COS(C)(=O)=O)NC1=O (stereo not given),98% (inactive) and 106% (inactive)
6,Cc1c(Cl)cccc1NC(=O)c1sc2nc3c(cc2c1N)CCCCC3,-24.9% (active)
7,O=C(Nc1ccc(C2=NCCCN2)cc1)Nc1ccc(C2=NCCCN2)cc1,87.4% (inactive)
8,Nc1ccccc1SC1CC(=O)N(c2cccc3ccccc23)C1=O (stereo not given),97% (inactive)
9,CN(C)c1ccc2nc3ccc(=[N+](C)C)cc-3sc2c1,0.249% (active) and -38.6% (active) and 19.8% (inactive)
10,COCC(=O)NC/C=C/c1ccc2ncnc(Nc3ccc(Oc4ccc(C)nc4)c(C)c3)c2c1,22.2% (inactive)
11,CCOC(=O)c1c(SC)nn(-c2cc(=O)[nH]c3ccc(Br)cc23)c1N,103% (inactive)
12,CCN(CC)CC(=O)Nc1c(C)cc(C(=O)NN)cc1C,65.2% (inactive)
13,O=C1NC(=O)N(Cc2ccccc2)CC1Br (stereo not given),56.4% (inactive)
14,O=C1OC(C(O)C(O)CO)C(O)=C1O (stereo not given),114% (inactive) and 104% (inactive)
15,COc1ccc(C(=O)n2nc(CC(=O)NCc3ccccc3)nc2N)cc1,91.9% (inactive)
16,COc1ccc(CCNC(=S)NN)cc1OC,92.1% (inactive)
17,CC(=O)n1nc(C(=O)OC(C)C)c2cc(C)c(C)cc21,83.7% (inactive)
18,COc1ccccc1CNC(=O)C1c2ccccc2C(=O)N(CC(C)C)C1c1cccs1 (stereo not given),67.9% (inactive)
19,COc1cc(NC(C)CCCNC(C)C)c2ncccc2c1OC (stereo not given),10.6% (inactive)
20,Cc1cccc(NC2=C(C#N)C(=O)NC3(CCCC3)S2)c1,89.7% (inactive)
